Screening data from PubChem.
This is a sample that favours compounds with a hit; in the whole collection about 2.2% have one here.
PAX8 reporter: PAX8 transcriptional activity inhibition; 1.2% of 360,000 active; RMG-I TPO-luciferase reporter, SteadyGlo, 24 h; inhibition, % at 12.6 µM;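 active means mean replicate inhibition at least 60% with every replicate also reaching 60%; inconclusive means only one of the two criteria is met; inactive means mean below 60% and not all replicates reaching 60%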;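 further: luciferase light reporting Pax8 driven TPO promoter activity; plate controls were median of neutral control wells for no effect and mitoxantrone controls for full effect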
LMP1 NFkB inh: Epstein-Barr LMP1 NF-kappaB reporter inhibition. LMP1-induced NF-kappaB luciferase reporter cells, luminescence. inhibition, % at 12.5 µM. 0.69% of 350,000 active. AID 504558; in the data active means inhibition above about 41%; inconclusive means no clear call, values can overlap the other calls;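 further: 0% = neutral control wells and 100% = reference inhibitor control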
LGR2 antag: Drosophila LGR2 receptor signaling inhibition | HEK293 LGR2, CRE-luciferase, bursicon-stimulated, 4 h | inhibition, % at 9.99 µM | 0.35% of 380,000 active | AID 720647;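 active means drop in luminescence signal, shown as inhibition above about 50% in the replicate tests, limit read from the data, passing the limit was not always enough; inconclusive means probably only some replicates passing the limit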;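 further: agonist challenge used bursicon conditioned medium at about half maximal strength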
Shn3 3UTR inh: Schnurri-3 reporter inhibition in Clone20 osteoblasts; 0.52% of 360,000 active; inhibition, % at 12.5 µM; Clone20 osteoblast Shn3 3'UTR firefly luciferase, 24 h;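 active means mean inhibition of at least 75% with every replicate also reaching 75%; inconclusive means mean inhibition at least 75% but some replicate below; inactive means mean inhibition below 75%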;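 further: 0% = median of neutral control wells and 100% = pilot-screen positive control compound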
EWS-Fli block: EWS/Fli transcriptional activity inhibition. A673 NR0B1-luciferase reporter, viability-normalised. inhibition, % at 12.6 µM. 0.67% of 350,000 active;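 active means mean inhibition of at least 50% after viability correction, with every replicate also passing that limit; inconclusive means mean reaches 50% but only one of two replicates passes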;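 further: firefly luciferase signal divided by Alamar Blue viability fluorescence both relative to DMSO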
TRPM1 prom inh: MITF TRPM1 promoter inhibition in SK-MEL-5 cells; SK-MEL-5 TRPM1 promoter luciferase, 24 h; inhibition, % at 12.5 µM; 0.83% of 330,000 active; AID 488899;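 active means mean inhibition across replicates of 60% or more, whatever share of single replicates reaches that level; inconclusive means some that reach 60%, reason not given; inactive means mean inhibition across replicates below 60%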
Numbers without * were called inactive.

Screening Cc1ccc(NC(=O)NNS(=O)(=O)c2ccc(Br)cc2)cc1 returned LMP1 NFkB inh 66*, Shn3 3UTR inh -3 and TRPM1 prom inh 2.
CCCNC(=O)C[C@@H]1C[C@H]2c3cc(NC(=O)C4CCOCC4)ccc3O[C@H]2[C@H](CO)O1 was read as PAX8 reporter 6, LGR2 antag 7 and EWS-Fli block -1.
CC(=O)Nc1ccc2c(c1)Cc1cc(N3C(=O)C=CC3=O)ccc1-2 was read as PAX8 reporter 36, LMP1 NFkB inh 11, LGR2 antag 6, Shn3 3UTR inh 74, EWS-Fli block 20 and TRPM1 prom inh 78*.
`COc1ccccc1CNc1nc(NC(C)C)nc2ccsc12` gave PAX8 reporter 18, LGR2 antag -2, Shn3 3UTR inh 25 and EWS-Fli block 19.
`COc1ccc(C2=Nn3c(nnc3-c3ccccc3F)SC2)cc1OC1CCOC1` (stereo unspecified) gave PAX8 reporter -13, LMP1 NFkB inh 7, LGR2 antag -7, Shn3 3UTR inh 24, EWS-Fli block 60* and TRPM1 prom inh 27.
For COC(=O)C1=C(C)N(Cc2ccc(C(F)(F)F)cc2)C(=NCc2ccccc2)NC1c1cccc(Cl)c1 (stereo unspecified) the results were PAX8 reporter 100*, LGR2 antag 53* and EWS-Fli block 34.
For COc1ccccc1NC(=S)NN=C(C)c1ccccn1 the results were PAX8 reporter 43, LMP1 NFkB inh inconclusive, LGR2 antag -3, Shn3 3UTR inh 91*, EWS-Fli block -6 and TRPM1 prom inh 54.
For Cc1ccc(S(=O)(=O)Nc2ccc3c(c2)C(=O)N([C@H](C)CO)C[C@H](C)[C@H](CN(C)Cc2ccc(C(F)(F)F)cc2)OCCCC[C@@H](C)O3)cc1 the results were PAX8 reporter 25, LGR2 antag -7 and EWS-Fli block 1.
`Cc1ccc(NC2=C(N3CCCCC3)C(=O)c3ccccc3C2=O)cc1` gave LMP1 NFkB inh -2, LGR2 antag -15, Shn3 3UTR inh -12 and TRPM1 prom inh 32.
Screening CC1=CC(=C2C(=O)c3ccccc3C2=O)C=C(C)O1 returned PAX8 reporter -15, LMP1 NFkB inh -14, LGR2 antag -23, Shn3 3UTR inh -44 and TRPM1 prom inh -26.
`CCCN(C)C[C@H]1OCCCC[C@H](C)Oc2ccc(NS(C)(=O)=O)cc2C(=O)N([C@H](C)CO)C[C@H]1C` gave PAX8 reporter -12, LGR2 antag 14 and EWS-Fli block -11.
For COc1ccccc1/C=N/Nc1nncc2ccccc12 the results were PAX8 reporter -142, LMP1 NFkB inh -5, LGR2 antag -32, Shn3 3UTR inh -20, EWS-Fli block -97 and TRPM1 prom inh -63.
For O=C(O)c1ccc(-n2cncn2)c([N+](=O)[O-])c1 the results were PAX8 reporter -3, LMP1 NFkB inh 49*, LGR2 antag 10, Shn3 3UTR inh 53, EWS-Fli block 1 and TRPM1 prom inh -30.
CC(C)c1cn(CC[C@@H]2CC[C@H](NC(=O)C3CCCC3)[C@@H](CO)O2)nn1 was read as PAX8 reporter 13, LGR2 antag -3 and EWS-Fli block -4.
Screening Cc1ccc(-c2ccc3c(c2)O[C@@H](CN(C)C(=O)Nc2ccc(F)cc2)[C@H](C)CN([C@H](C)CO)S3(=O)=O)cc1 returned LGR2 antag 17 and EWS-Fli block 29.
COc1cc(C2c3cc4c(cc3CC3COC(=O)N32)OCO4)cc(OC)c1OC (stereo unspecified) was read as PAX8 reporter 72*, LMP1 NFkB inh -3, LGR2 antag -19, Shn3 3UTR inh 8, EWS-Fli block inconclusive and TRPM1 prom inh 17.
COc1ccc2c3c([nH]c2c1)[C@H](CO)N(C(=O)Nc1ccc(F)cc1)CC31CN(C(=O)c2ccccc2F)C1 was read as PAX8 reporter 14, LGR2 antag 15 and EWS-Fli block -2.
CCNC(=O)C[C@H]1CC[C@@H]2[C@@H](COc3ccc(NC(=O)Nc4cccc(F)c4)cc3C(=O)N2C)O1 was read as PAX8 reporter -2, LGR2 antag 11 and EWS-Fli block -2.
CC=Cc1ccc2n(c1=O)C[C@@H]1[C@@H](CO)[C@H](C(=O)NC3CCC3)N(CCC)[C@H]21 (mixture of isomers) was read as LGR2 antag 14 and EWS-Fli block -11.
For O=C(CCl)N(c1ccccc1)c1c[nH]c2ccccc12 the results were LMP1 NFkB inh inconclusive, Shn3 3UTR inh 94* and TRPM1 prom inh 86*.
C(=C\c1ccco1)/c1ccc2ccccc2n1 was read as PAX8 reporter -104, LGR2 antag -43, Shn3 3UTR inh -132 and EWS-Fli block 49.
